Among the data in PubChem BioAssay are composite z-score, z-score and composite Z-score values, retold here.

Active and inactive are the calls of the source.

Assay [1] deals with Human papillomavirus type 1a protein E7 (residues 44-93). The assay can be described thus: small molecules binding HPV E7 44-93 – biochemical, small-molecule microarray, residues 44-93, 635 nm fluorescence, primary screen (AID 1108).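 Further: E7 fragment applied at 1 µg/mL in TBST for 1 h at 4 C; score combines spot fluorescence with its signal to noise ratio.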 Conditions: fluorescence 635 nm, higher = more signal.
Assay [2] can be described thus: hepatitis C replication reporter changes, two-sided – Huh7 cells, luciferase reporter, HCV replication inhibitor project, primary screen (AID 1109).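 Further: huh7 hepatoma cells harbouring a luciferase neomycin HCV replicon reporter; luciferase luminescence as measure of HCV replicon replication; test concentration not given here.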 Conditions: Huh7 HCV replicon luciferase reporter, 48 h; higher = more signal. On the technique in general: A reporter such as luciferase makes a cellular process visible.
Assay [3] concerns the target Left-right determination factor 2 (Homo sapiens) (UniProt O00292). The assay can be described thus: small molecules binding LEFTY2 protein – biochemical, small-molecule microarray, 635 nm fluorescence scan, primary screen (AID 1110). The note with it: higher = more signal.
Assay [4] has as its target Calmodulin-1 (Homo sapiens) (UniProt P0DP23). The assay can be described thus: small molecules binding calmodulin-1 with EGTA – biochemical, small-molecule microarray, Cy5-labelled CALM1, profiling panel (AID 1111).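 Further: labelled calmodulin applied in Tris saline Tween buffer holding calcium plus EGTA and DTT.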 Conditions: Cy5-CALM1 binding fluorescence, higher = more signal.
Assay [5] has the same target. In words: small molecules binding Ca-loaded calmodulin-1 – biochemical, small-molecule microarray, Cy5-labelled CALM1, plus calcium, artefact control for SMM control-protein annotation, profiling panel (AID 1112).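 Further: score merges spot fluorescence with signal to noise from triplicate slides.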 The note with it: Cy5-CALM1 binding fluorescence, higher = more signal.
Assay [6] can be described thus: probe aWnt5a binding to arrayed compounds – biochemical, biotinylated probe, 635/667 nm fluorescence, primary screen (AID 1113).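 Further: score merges 667 nm fluorescence intensity with signal-to-noise per printed feature.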 The note with it: small-molecule microarray, higher = more signal.
Assay [7] in a line: probe aShh binding to arrayed compounds – biochemical, biotinylated probe, 635/667 nm fluorescence, primary screen (AID 1114).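 Further: probe is biotin-labelled aShh protein from a stem cell growth factor screen; measures binding of labelled protein to compounds printed on the slide; score merges feature fluorescence at 667 nm with signal-to-noise.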 Conditions: small-molecule microarray, higher = more signal.
Assay [8] in a line: probe aNog binding to arrayed compounds – biochemical, biotinylated probe, 635/667 nm fluorescence, primary screen (AID 1115).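 Further: probe is biotinylated aNog protein used at 0.15 µg/mL for 1 h at 4 C; z-score combines 667 nm fluorescence of each spot with its signal to noise.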 The note with it: small-molecule microarray, higher = more signal.
Assay [9] addresses Torsin-1A-interacting protein 1 (Homo sapiens) (UniProt Q5JTV8). The assay can be described thus: compound microarray binding of lysate hLAP1 – cell lysate, small-molecule microarray, COS7 lysate, 635/667 nm fluorescence, primary screen (AID 1116). The note with it: 635 nm fluorescence, higher = more signal.
The target in assay [10] is Alpha-bungarotoxin (Bungarus multicinctus) (UniProt P60615). The assay can be described thus: compounds binding labelled alpha-BTX control protein – biochemical, small-molecule microarray, Alexa647 label, 635/667 nm fluorescence, artefact control for SMM control protein annotation, profiling panel (AID 1117). Conditions: alpha-BTX-A647 binding fluorescence, higher = more signal.

Another assay addresses Albumin (Bos taurus) (UniProt P02769). The assay can be described thus: compounds binding labelled BSA control protein – biochemical, small-molecule microarray, Alexa647 label, 635/667 nm fluorescence, artefact control for SMM control protein annotation, profiling panel (AID 1118).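 Further: score merges 667 nm emission intensity and signal-to-noise per printed compound spot.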 The note with it: BSA-A647 binding, fluorescence 635 nm, higher = more signal.
Assay [11] can be described thus: probe aXIP binding to arrayed compounds – biochemical, NeuroSMM set, 635/667 nm fluorescence, primary screen (AID 1119).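 Further: probe is the protein aXip251-270 applied at 1 µg/mL to compound-printed slides; binding of probe to printed compounds measured as 667 nm fluorescence plus signal to noise.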 Conditions: small-molecule microarray, higher = more signal, called active from +8 up or from −8 down.
Assay [12] in a line: probe aNOTCH3 binding on compound microarray – biochemical, small-molecule microarray, 635/667 nm fluorescence, primary screen (AID 1120).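 Further: probe is a biotin-tagged antibody raised against NOTCH3 rather than NOTCH3 protein; score merges spot fluorescence near 667 nm with spot signal to noise.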 Conditions: higher = more signal.
Assay [13] can be described thus: probe aNOTCH2 binding on compound microarray – biochemical, small-molecule microarray, 635/667 nm fluorescence, primary screen (AID 1121).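 Further: score merges feature fluorescence read at 667 nm with its signal to noise.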 Conditions: higher = more signal.
In assay [14] the target is Carbonic anhydrase 2 (Homo sapiens) (UniProt P00918). In words: compounds binding carbonic anhydrase 2 – biochemical, small-molecule microarray, Alexa647-labelled CAII, profiling panel (AID 1122). The note with it: CAII-A647 binding fluorescence, higher = more signal.
A short description of assay [15]: COS7 lysate on small-molecule microarray, probe aHis, 635 nm (AID 1123).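 Further: z-score combines 667nm fluorescence intensity with signal-to-noise per printed compound spot.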 The note with it: COS7 cell lysate, fluorescence, higher = more signal.
Assay [16] can be described thus: probe aLAP1 signal on lysate-treated microarray – cell lysate, small-molecule microarray, COS7 lysate, primary screen (AID 1124).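 Further: lysate comes from COS7 cells expressing LAP1 and is applied at 0.3 µg/mL; score merges spot fluorescence near 667 nm with signal-to-noise over triplicate slides.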 The note with it: probe aLAP1, fluorescence, higher = more signal.
The subject of a further assay is Sam68 (KHDRBS1). The assay can be described thus: compounds binding KHDRBS1 protein – biochemical, small-molecule microarray, 635 nm fluorescence, primary screen (AID 1125).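 Further: score merges 667 nm channel intensity with signal to noise over triplicate slides.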 The note with it: higher = more signal.
The subject of assay [17] is Chordin-like protein 2 (CHRDL2). In words: compounds binding chordin-like 2 – biochemical, small-molecule microarray, 635 nm fluorescence, primary screen (AID 1126).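 Further: printed compound slides probed with Chrdl2 protein at 4 µg/mL for 1 h at 4 C; score merges 667 nm emission intensity with signal to noise over three replicate slides.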 The note with it: fluorescence 635 nm, higher = more signal.
In assay [18] the target is Concanavalin-A (Canavalia ensiformis) (UniProt P02866). The assay can be described thus: compounds binding concanavalin A lectin – biochemical, small-molecule microarray, Alexa647 label, 635 nm, artefact control for SMM control protein annotation, primary screen (AID 1127).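 Further: z combines 667 nm emission intensity with signal-to-noise across three replicate slides.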 The note with it: ConA-A647 binding fluorescence, higher = more signal.
Chain of Concanavalin-A (Canavalia ensiformis) (P02866 whole entry, looked up): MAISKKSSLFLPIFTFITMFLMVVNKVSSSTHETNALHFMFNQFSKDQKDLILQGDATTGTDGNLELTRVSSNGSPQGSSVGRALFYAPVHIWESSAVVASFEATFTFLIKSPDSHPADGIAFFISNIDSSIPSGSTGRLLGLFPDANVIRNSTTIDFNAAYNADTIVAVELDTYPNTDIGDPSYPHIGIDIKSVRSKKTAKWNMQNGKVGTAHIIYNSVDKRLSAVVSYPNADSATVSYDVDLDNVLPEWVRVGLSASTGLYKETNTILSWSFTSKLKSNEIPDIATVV

Chain of Left-right determination factor 2 (Homo sapiens) (O00292 whole entry, looked up): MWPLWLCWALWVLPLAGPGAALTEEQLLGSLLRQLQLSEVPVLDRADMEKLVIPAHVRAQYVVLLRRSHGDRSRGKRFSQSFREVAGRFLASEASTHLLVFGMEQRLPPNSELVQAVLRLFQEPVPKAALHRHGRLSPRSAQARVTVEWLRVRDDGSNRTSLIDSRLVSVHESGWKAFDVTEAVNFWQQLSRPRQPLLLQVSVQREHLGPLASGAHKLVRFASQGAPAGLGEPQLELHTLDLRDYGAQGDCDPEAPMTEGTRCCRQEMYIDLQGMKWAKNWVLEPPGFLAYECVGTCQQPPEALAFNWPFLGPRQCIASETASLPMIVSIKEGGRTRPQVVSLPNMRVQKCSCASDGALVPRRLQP
Chain of Torsin-1A-interacting protein 1 (Homo sapiens) (Q5JTV8 whole entry, looked up): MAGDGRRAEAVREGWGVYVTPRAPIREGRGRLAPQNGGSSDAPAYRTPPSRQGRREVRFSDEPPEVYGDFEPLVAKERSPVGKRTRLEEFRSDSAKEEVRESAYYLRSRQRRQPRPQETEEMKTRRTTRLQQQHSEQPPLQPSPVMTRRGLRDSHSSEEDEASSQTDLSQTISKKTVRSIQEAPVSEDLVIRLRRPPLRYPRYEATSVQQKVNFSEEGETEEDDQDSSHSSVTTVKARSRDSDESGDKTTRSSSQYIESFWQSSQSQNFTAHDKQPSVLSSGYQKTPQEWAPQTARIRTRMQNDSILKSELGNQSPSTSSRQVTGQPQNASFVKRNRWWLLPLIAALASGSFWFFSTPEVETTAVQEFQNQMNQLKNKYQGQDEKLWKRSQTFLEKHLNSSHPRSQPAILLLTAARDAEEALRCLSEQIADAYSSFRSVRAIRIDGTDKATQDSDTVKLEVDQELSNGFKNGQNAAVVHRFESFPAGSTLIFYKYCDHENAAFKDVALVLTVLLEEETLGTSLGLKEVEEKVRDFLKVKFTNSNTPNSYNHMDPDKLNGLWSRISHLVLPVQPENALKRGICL
Chain of Albumin (Bos taurus) (P02769 whole entry, looked up): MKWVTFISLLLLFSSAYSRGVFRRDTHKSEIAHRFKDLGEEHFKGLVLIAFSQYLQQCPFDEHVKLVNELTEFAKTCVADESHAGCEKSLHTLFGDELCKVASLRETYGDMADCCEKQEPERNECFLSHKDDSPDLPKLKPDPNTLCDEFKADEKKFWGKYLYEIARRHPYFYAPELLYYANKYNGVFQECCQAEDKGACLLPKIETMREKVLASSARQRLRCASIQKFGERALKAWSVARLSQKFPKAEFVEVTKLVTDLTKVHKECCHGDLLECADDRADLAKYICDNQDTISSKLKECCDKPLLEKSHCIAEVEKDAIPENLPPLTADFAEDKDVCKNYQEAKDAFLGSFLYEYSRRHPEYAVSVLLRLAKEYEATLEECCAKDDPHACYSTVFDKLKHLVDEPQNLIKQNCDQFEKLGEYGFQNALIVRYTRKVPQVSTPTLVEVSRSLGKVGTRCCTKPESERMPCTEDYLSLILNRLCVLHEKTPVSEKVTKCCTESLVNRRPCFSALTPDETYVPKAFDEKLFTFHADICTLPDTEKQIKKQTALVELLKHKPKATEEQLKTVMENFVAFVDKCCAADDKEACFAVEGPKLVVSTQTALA
Chain of Alpha-bungarotoxin (Bungarus multicinctus) (P60615 whole entry, looked up): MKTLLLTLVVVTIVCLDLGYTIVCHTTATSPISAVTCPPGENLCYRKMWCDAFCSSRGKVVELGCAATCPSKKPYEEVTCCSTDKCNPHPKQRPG

On to `N#Cc1ccc(C(O)C2C=CC3C(=O)N(c4ccccc4)C(=O)C3N2Nc2ccccc2F)cc1` (stereo not given), for which the composite z-score in assay [1] is 1.29; in assay [3], 0.262; in [4], 0.123; in [5] it was -0.564; in assay [6], 0.0037; in assay [7] it was -0.218. Besides, the composite z-score in [8] is -0.376; in assay [9] it was 0.0448; in assay [10], 0.175; in the assay with Albumin (Bos taurus) it was 1.01; in assay [12], 0.173; in [13] it was -0.0771. Further, the composite z-score in assay [14] was 0.675; in assay [15], 1.99; in assay [16] it was 0.555; with Sam68 (KHDRBS1), 0.864; in assay [17], -0.284; in assay [18], 0.883. This compound also displayed a z-score in assay [2] of -0.494. The composite Z-score in [11] is -0.187 (inactive).
Consider `COC(=O)[C@@]1(CCC(=O)OC(C)(C)C)N=C(c2ccc(OCCCO)cc2)O[C@H]1c1ccccc1`, for which the composite z-score in assay [1] was 0.255; in assay [3], -0.211; in [4], 0.0108; in assay [5], -0.181; in assay [6], -0.0161; in assay [7], 0.351. Besides, the composite z-score was 0.711 in assay [8]; 0.692 in assay [9]; 0.629 in assay [10]; -0.735 with Albumin (Bos taurus); -0.0716 in [12]; 0.0464 in [13]. Besides, the composite z-score is 0.687 in assay [14]; 2.16 in assay [15]; 0.637 in [16]; -0.297 in the assay with Sam68 (KHDRBS1); 0.0741 in assay [17]; 0.57 in assay [18]. The z-score in assay [2] was -1.79. Also, the composite Z-score in assay [11] was 0.21 (inactive).
Consider `[N-]=[N+]=Nc1ccccc1C[C@]1(C(=O)N2CCCCC2)COC(c2ccc(OCCCO)cc2)=N1`, for which the composite z-score in assay [1] is 1.44; in [3], -0.241; in assay [4], 1.35; in assay [5] it was 0.234; in [6] it was 0.117; in assay [7], -0.217. The composite z-score in [8] is -0.673; in assay [9], 1.03; in assay [10], 0.465; with Albumin (Bos taurus) it was 0.715; in assay [12], 0.176; in assay [13] it was -0.124. Also, the composite z-score is 0.613 in assay [14]; 2.74 in [15]; 0.236 in assay [16]; 1.28 with Sam68 (KHDRBS1); -0.217 in assay [17]; 0.345 in assay [18]. In addition, the z-score in assay [2] was -2.43. Moreover, the composite Z-score in assay [11] is -0.218 (inactive).
With `O=C(NC1CC1)[C@@H]1c2ccccc2C(=O)N(C2Cc3ccccc3C2)[C@H]1c1ccc(CO)cc1`, the composite z-score was 1.32 in assay [1]; 0.716 in assay [3]; -0.199 in assay [4]; -0.253 in [5]; -0.0512 in [6]; -0.457 in assay [7]. The composite z-score in [8] is -0.608; in assay [9] it was 0.599; in assay [10], 0.154; in the assay with Albumin (Bos taurus), 0.378; in assay [12], -0.0166; in assay [13] it was 0.0386. The composite z-score in assay [14] is 0.608; in assay [15] it was 1.41; in assay [16], 0.237; with Sam68 (KHDRBS1), 1.24; in assay [17], 0.847; in assay [18] it was 0.918. Besides, in assay [2], the z-score was -0.865. Further, the composite Z-score in assay [11] was -0.358 (inactive).
Take `COCCCNC(=O)[C@@]1(Sc2ccc(C)cc2)CC(=O)N(Cc2ccccc2Cl)[C@@H]1c1ccc(CO)cc1`: the composite z-score is 1.36 in assay [1]; 0.585 in assay [3]; 0.532 in assay [4]; -0.184 in [5]; 0.0706 in assay [6]; 0.275 in assay [7]. Besides, the composite z-score is -0.205 in assay [8]; 0.566 in assay [9]; 1.25 in assay [10]; 0.71 with Albumin (Bos taurus); 0.132 in assay [12]; -0.14 in assay [13]. For the same compound, the composite z-score in assay [14] came out at 0.718; in [15], 1.35; in assay [16], 0.203; in the assay with Sam68 (KHDRBS1), 1.1; in assay [17], 0.649; in assay [18], 0.629. Besides, the z-score in [2] was -1.75. The composite Z-score in assay [11] is -0.301 (inactive).
`CC(=O)NCCCC[C@@H]1NC(=O)[C@H]2C[C@@H](C(=O)NCCCCCNC(=O)CS)[C@@H](c3ccc(O)cc3)N2C1=O`: the composite z-score in assay [1] is 0.46; in assay [3], -0.574; in [4] it was 0.362; in assay [5], 0.438; in assay [6], -0.0919; in assay [7] it was -0.0035. Further, the composite z-score was -0.196 in assay [8]; 0.177 in assay [9]; 0.117 in [10]; -0.16 in the assay with Albumin (Bos taurus); -0.136 in assay [12]; -0.133 in assay [13]. In addition, the composite z-score was 0.704 in [14]; 1.07 in [15]; -0.269 in [16]; 0.338 in the assay on Sam68 (KHDRBS1); -0.105 in assay [17]; 0.509 in assay [18]. This compound had a z-score in assay [2] of -0.0987. In assay [11], the composite Z-score was -0.249 (inactive).
